# DT40 TDP1 CPT: growth inhibition of DT40 Tdp1-/-;hTDP1 cells with camptothecin (screen for TDP1 inhibitors); Potency, µM (top dose mostly 46.2 µM), for inactives: at the top dose activity change, negative = growth inhibition, most hits filed as inhibitors; AID 686979; chicken DT40 Tdp1-/-;hTDP1 cells + 20 nM CPT, ATP luminescence, 48 h; hit rate 12% among 420,000; further: potency means the concentration at half of the fitted maximal effect; nearly all actives have a fitted effect of over 55% in size
#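 Chicken DT40 Tdp1-/- cells stably complemented with human TDP1 were seeded at 400 cells/well in medium containing 20 nM camptothecin, exposed to pin-transferred compounds, and grown at 37 °C for at least 48 hr. Viability was read as ATP luminescence.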
# HT1080 IDH1KD tx: toxicity to HT-1080 IDH1 knockdown cells (counter line) | HT-1080 IDH1 knockdown viability, ATP luminescence, 48 h | Potency, µM (top dose mostly 46.1 µM), inactives show top-dose activity, negative = toxicity, actives largely listed as cytotoxic | hit rate 2% among 360,000 | AID 686971;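 further: potency means the concentration at half of the fitted maximal effect; 0% = DMSO wells and -100% = cell-free medium wells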
#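 Using the IDH1-knockdown HT-1080 line run in the same batch and compound series as the NT line, viability after 48 h at 37 °C was determined by CellTiter-Glo luminescence and expressed as % activity.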
# HT1080-NT tox: kills 2HG-producing HT-1080-NT fibrosarcoma cells; HT-1080-NT fibrosarcoma viability, CellTiter-Glo ATP luminescence, 48 h; Potency, µM (titrated, usually from 46.1 µM), for inactives: at the top dose activity, negative = less viability, actives largely listed as cytotoxic; hit rate 1.6% among 360,000;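 further: NT is the 2HG producing partner of a matched IDH1 knockdown line; potency means the concentration at half of the fitted maximal effect; 0% = DMSO-treated cells and -100% = media-only wells without cells; nearly all actives have a fitted effect of over 55% in size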
#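 Compounds were tested in concentration-response format on HT-1080-NT cells for 48 hours at 37 degrees C. Cell viability came from CellTiter-Glo luminescence; curves were classified by r2, response magnitude and activity.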
# ALOX12 inh: inhibitors of human 12S-lipoxygenase ALOX12; purified 12hLO, xylenol orange hydroperoxide absorbance; Potency, µM (doses to about 108 µM), for the others: top-dose activity change, negative = inhibition, usual class: inhibitors; hit rate 1.1% among 580,000; further: potency means the concentration at half of the fitted maximal effect
# Target sequence (P18054 whole entry, looked up): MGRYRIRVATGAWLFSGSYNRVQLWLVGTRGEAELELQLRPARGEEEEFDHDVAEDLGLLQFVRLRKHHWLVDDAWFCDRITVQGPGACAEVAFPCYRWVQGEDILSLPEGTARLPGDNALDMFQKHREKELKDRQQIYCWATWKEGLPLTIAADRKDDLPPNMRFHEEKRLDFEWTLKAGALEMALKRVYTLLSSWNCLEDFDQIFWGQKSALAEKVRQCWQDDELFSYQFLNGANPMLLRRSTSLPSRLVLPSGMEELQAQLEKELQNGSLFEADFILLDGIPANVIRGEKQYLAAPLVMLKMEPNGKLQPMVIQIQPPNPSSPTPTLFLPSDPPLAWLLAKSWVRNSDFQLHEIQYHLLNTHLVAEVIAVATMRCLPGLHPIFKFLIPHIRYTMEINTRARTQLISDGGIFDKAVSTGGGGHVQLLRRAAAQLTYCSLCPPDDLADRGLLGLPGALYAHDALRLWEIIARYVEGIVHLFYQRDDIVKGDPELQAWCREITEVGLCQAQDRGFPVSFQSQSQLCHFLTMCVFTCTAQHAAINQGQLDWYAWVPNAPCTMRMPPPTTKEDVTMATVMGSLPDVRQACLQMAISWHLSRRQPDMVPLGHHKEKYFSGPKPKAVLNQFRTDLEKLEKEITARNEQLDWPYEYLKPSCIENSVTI
#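 Purified human 12hLO at 150 nM in 25 mM Hepes, 0.01% Triton X-100, pH 7.0, preincubated 15 min at room temperature with compound. Reaction started with 40 uM arachidonic acid, 30 min at room temperature. Hydroperoxide measured by Fe-xylenol orange, 573/405 nm absorbance ratio.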
# DT40 TDP1 no CPT: qHTS for Inhibitors of human tyrosyl-DNA phosphodiesterase 1 (TDP1): qHTS in cells in absence of CPT; DT40 Tdp1-/- hTDP1 cells, no CPT, ATP luminescence, 48 h; Potency, µM (doses to about 46.2 µM), for the others: top-dose activity change, negative = growth inhibition, actives largely listed as inhibitors; hit rate 15% among 420,000; AID 686978, 2013; further: potency means the concentration at half of the fitted maximal effect; nearly all actives have a fitted effect of over 55% in size
#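 Stably hTDP1-transfected Tdp1-null chicken DT40 cells were treated with library compounds minus camptothecin and grown for at least 48 hr at 37 °C, after which cellular ATP was quantified by luminescence.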
# IL1B secr inh: inhibitors of inflammasome signaling (IL-1 beta secretion) | activity change, % at 57.5 µM | THP-1 LPS/ATP IL-1B secretion, AlphaLISA, 16 h; active compounds read low | hit rate 4.7% among 360,000; in the data active means activity change below about -50%; inconclusive means mostly about -30% to -49%
#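 Secreted IL-1B measured by AlphaLISA bead assay after 16 h compound exposure of THP-1 cells; compounds (final up to 57.5 uM) added 1 h before LPS (250 ng/mL) and ATP (1.25 mM) stimulation; lower signal means less secretion.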
# Starred values were filed as active, the others as inactive; ? = inconclusive; · = no result shown; [ ] = another dose, or the depositor's remark. The sample as a whole holds a higher share of hits than the screen did. Unless noted, the call rests on the fitted dose curve; in most records, active means well fitted curve in the direction sought with a large enough effect; inconclusive means small, poorly fitted or top-dose-only effect, or another doubt; inactive means no such curve, though single readings can be large; an effect the other way counts as inactive or inconclusive. Unless noted, on the % scale 0 is the no-effect control and ±100 the full control effect.
SMILES,DT40 TDP1 CPT,HT1080 IDH1KD tx,HT1080-NT tox,ALOX12 inh,DT40 TDP1 no CPT,IL1B secr inh
CC1CCN(S(=O)(=O)c2ccc(C(=O)Nc3nnc(C4=COCCO4)o3)cc2)CC1,23µM*,?,-29%,463%,?,71
Cc1ccc(-c2cn3c(n2)CO[C@@H](CNCc2ccc(S(C)(=O)=O)cc2)C3)cc1,·,·,·,64%[176 µM],·,·
COc1ccc(C2N(c3ccc4c(c3)OCCO4)C(=O)C2(F)F)cc1OC (stereo not drawn),-17%,-7%,3%,6%,-2%,-79*
CC(C(=O)NC1CCCCCC1)N1CCN(Cc2ccccc2)CC1 (stereo not drawn),·,·,·,2%,·,·
O=c1nc2n(c3ncccc13)CCCCC2,-4%,10%,13%,5%,-2%,-3
Cc1ccc(F)c(NC(=O)Cc2ccsc2)c1,·,·,·,-63%,·,·
CN(Cc1ccccc1F)C1CCOc2ccccc21 (stereo not drawn),·,·,·,66%[176 µM],·,·
CC(C)C(=O)Nc1nc2ccc(CCC(=O)N3CCN(c4ccc(Cl)cc4)CC3)cc2s1,·,·,·,50%,·,·
O=C(c1ccsc1)N1CCC(N2C(=O)C(O)C23CCCCC3)CC1 (stereo not drawn),·,·,·,60%,·,·
N#Cc1c(N)oc(-c2ccc3c(c2)OCO3)c1-c1ccc2c(c1)OCO2,0%,4%,2%,?,-7%,-61*
CC(=O)Nc1cccc(NC(=O)c2cc3ccccc3o2)c1,16µM*,-11%,-9%,-3%,21µM*,-3
CCC(C(=O)NCCC(C)C)n1ccc2cc(S(=O)(=O)N3CCCCC3)ccc21 (stereo not drawn),13µM*,?,?,·,8.2µM*,7
CC(C)C(N)c1csc(Nc2ccccn2)n1 (stereo not drawn),8%,-2%,-2%,18%,-19%,-11
Cc1ccc2oc(C(=O)Nc3cccc(-c4nc5ccccc5s4)c3)c(C)c2c1,?,·,·,-20%,?,·
CCCCC(=O)N(C)c1c(CC)nc2c(OCCOc3ccccc3)cccn12,18µM*,0%,0%,-5%,26µM*,-27
CCOCCCNC(=O)c1oc2ccc3c(c2c1C)C(O)CC(C)(C)O3 (stereo not drawn),-29%,13%,16%,18%,-21%,-24
COc1cccc(C(=O)N[C@H]2[C@H](O)[C@H](O)C[C@@H]2c2ccc(C(F)(F)F)nc2)c1,·,·,·,128%[176 µM],·,·
Cc1ccc(NC(=O)c2cc3ccccc3o2)nc1,0%,-16%,-20%,7%,5%,-96*
CCc1nc(N)c(C#N)c(-c2ccc(F)cc2)c1C,-2%,6%,5%,458%,0%,9
Cc1nc(C)c(C(=O)N2CCC3(CC2)CC(N(C)Cc2ccccc2)CCO3)s1 (stereo not drawn),·,·,·,35%,·,·
Cc1ccc(NC(=O)c2cc([N+](=O)[O-])ccc2NCc2cccnc2)cc1Cl,?,?,?,-12%,?,-54*
COc1ccc(N2CCN(C(c3cccs3)C(C)NC(=O)c3ccc4c(c3)OCO4)CC2)cc1 (stereo not drawn),?,-6%,-10%,-8%,21µM*,8
O=C1C=C(Nc2ccccc2)C(=O)c2ccccc21,13µM*,?,15µM*,18%,?,0
COc1ccc(NC(=O)c2cc(C3CC3)nc3c2cnn3C(C)C)cc1OC,?,0%,2%,12%,?,-6
O=[N+]([O-])c1ccc(NC(=S)NCCc2ccc(F)cc2)cc1,16µM*,23µM*,?,?,16µM*,-23
N/C(=N\O)c1ccc(N2CCN(c3ncccc3C(F)(F)F)CC2)nc1,?,-27%,-22%,28%,18µM*,22
c1cncc(CSc2ccc(-c3ccc4c(c3)OCO4)nn2)c1,?,?,-23%,-8%,16µM*,-51*
CC(=O)c1ccc(NS(=O)(=O)c2cc(-c3cnc(C4CC4)o3)ccc2C)cc1,13µM*,?,21µM*,-1%,?,66

# From PubChem BioAssay
